Out of some 410,000 compounds screened, about 5,100 (1.2%) were called active. About 8% were inconclusive and are not listed. For the sample, actives were picked, then their nearest neighbours and some compounds at random. Values without a mark were called inactive. Calls come from the whole dose curve; tested in HEK293T cells.
test: High Throughput Screening for Foot and Mouth Disease Virus Antivirals; settings: FMDV antiviral cell-based qHTS; series mostly up to 57.9 µM; activity change, negative = inhibition: at the top concentration; note: read-out not given here; nearly all actives have a fitted effect of over 45% in size
% is set by controls: 0 for no effect and ±100 for the full control effect; potency is the fitted concentration of half-maximal effect.

| SMILES | activity change, negative = inhibition [%] | Potency |
| --- | --- | --- |
| Cc1cccc(-n2ncc(C(=O)N3CCN(c4ccc(Cl)cc4)CC3)c2C2CCN(C(=O)OC(C)(C)C)CC2)c1 | -12.8 |  |
| COc1ccccc1CNc1nc(-c2c(C)noc2C)nc2ccccc12 | -10.6 |  |
| NC(=O)c1sc(-c2ccsc2)cc1N | 7.11 |  |
| CC1=C(/C=C/C(C)=C/C=C/C(C)=C/C=C/C=C(C)/C=C/C=C(C)/C=C/C2=C(C)CCCC2(C)C)C(C)(C)CCC1 |  | 5.01 µM (active) |
| Cc1cccc(CC(=O)Nc2cccc(-c3cn4cccnc4n3)c2)c1 | 18.4 |  |
| CC(NS(=O)(=O)c1ccc(Br)cc1)C(=O)NCC1CCCO1 (configuration not stated) |  | 1 µM (active) |
| Cc1cc(NC(=O)CSc2ncc(C(=O)Nc3ccc(Cl)cc3)c(=O)n2C)no1 | 5.26 |  |
| O=C(O)C(O)[C@@](O)(Cc1ccc(O)cc1)C(=O)O (some centres not stated) | 30 |  |
| CS(=O)(=O)N1CCC2(CC1)CN(c1ccncc1)C2 | -4 |  |
| Cn1c(=O)oc2cc(S(=O)(=O)N3CCC(C(=O)Nc4ccc(OC(F)(F)F)cc4)CC3)ccc21 | -14 |  |
| CC(C)CC(NS(=O)(=O)c1ccc2c(c1)oc(=O)n2C)C(=O)NCc1ccccc1Cl (configuration not stated) | 8.93 |  |
| O=C(OC12CC3CC(CC(C3)C1)C2)c1ccc(NCc2cc(O)ccc2O)cc1 |  | 12.6 µM (active) |
| CCCCN(CC(=O)NC(C)(C)C)C(=O)C(=O)Nc1ccc2c(c1)OCCO2 | 30.3 |  |
| Cn1cnc(C(F)(F)F)c1-c1ccc([N+](=O)[O-])cc1 | -19.4 |  |
| O=C(c1cc(C(F)(F)F)cc(C(F)(F)F)c1)N1CCC2(CCCN(Cc3ccncc3)C2)CC1 | -13.6 |  |
| O=C1NC(CC(=O)N2CCC(n3c(C4CCC4)nc4cccnc43)CC2)c2ccccc21 (configuration not stated) | -3.05 |  |
| CCOC(=O)c1cc2c(=O)n3ccccc3nc2n(Cc2ccco2)c1=NC(=O)c1ccc(F)cc1 | 1.4 |  |
| Cc1ccc(-c2cn3c(n2)sc2cc(C(=O)NCCCc4ccccc4)ccc23)cc1 | 14.8 |  |
| O=C(Nc1ccccc1)N1CCN(C2c3ccccc3-c3ccccc32)CC1 |  | inactive |
| COc1ccc(C2Oc3c(I)c(OC)cc(OC)c3CC2O)cc1OC (configuration not stated) | 3.52 |  |
| Cc1nnnn1/C(=C\c1ccccc1)C(=O)OCC(=O)N1CC2(C)CC1CC(C)(C)C2 (configuration not stated) |  | 31.6 µM (active) |

| SMILES | activity change, negative = inhibition [%] | Potency |
| --- | --- | --- |
| COc1cc(C2c3c(oc4ccccc4c3=O)C(=O)N2c2nc(C)c(C)s2)ccc1O (configuration not stated) | -11.5 |  |
| COc1ccc(N2CCN(C(=O)CSc3nnc4ncccn34)CC2)cc1 | -1.95 |  |
| CC1CCN(S(=O)(=O)c2ccc3c(ccn3CCC(=O)NCc3ccc(N(C)C)cc3)c2)CC1 | 1.71 |  |
| Cc1c(C(=O)N2CCCC2)oc2c1-c1nn(CC(=O)NCc3ccc(OC(C)C)cc3)cc1CC2 |  | 28.2 µM (active) |
| COCC1CCCN(Cc2ccc3c(c2)CN(C(=O)c2ccnn2C)CCO3)C1 (configuration not stated) | -9.53 |  |
| CC(C)c1ccc(NC(=O)c2cc(S(=O)(=O)N3CCc4ccccc4C3)ccc2F)cc1 | 1.11 |  |
| CC(O)(c1cccc(F)c1)c1nc(-c2ccc3c(c2)OCO3)cs1 (configuration not stated) | -19.4 |  |
| Cc1ccc(CS(=O)(=O)CCC(=O)NC2CC2)cc1 | -10.8 |  |
| Cc1ccc(NC(=O)CN2c3ccccc3S(=O)(=O)c3ccccc32)cc1F | -15.4 |  |
| O=c1c(CCc2ccccc2)nc2cncnc2n1C1CC1 | -0.104 |  |
| CCCS(=O)(=O)N1CCC(C(=O)NCCCN(C)Cc2ccccc2)CC1 |  | 28.2 µM (active) |
| CN(CC(=O)Nc1cccc(C(F)(F)F)c1)S(=O)(=O)c1cccs1 | -0.475 |  |
| CCOC(=O)CN(C(=O)COc1nc(C)cc(C)c1C#N)c1ccc(Cl)cc1 | -18.7 |  |
| Cc1cccc(Nc2cc(C)nc(-n3nc(C)cc3C)n2)c1 | -11.9 |  |
| Cc1cc(C)c2oc(C(=O)Nc3ccc(S(=O)(=O)N4CCCCCC4)cc3)cc(=O)c2c1 | -5.36 |  |
| CN(NC(=O)c1ccccc1F)c1nc(C(F)(F)F)nc2ccccc12 | -5.68 |  |
| COc1ccc(CCNC2=C(Cl)C(=O)N(Cc3ccccc3)C2=O)cc1OC |  | 25.1 µM (active) |
| CC(=O)c1cc(CN2CCC(C(=O)Nc3cccc(-c4cscn4)c3)CC2)cs1 |  | 20 µM (active) |
| CCCc1nc2c([nH]1)C(c1cccnc1)C(C#N)=C(N)O2 (configuration not stated) | -18.1 |  |
| O=C(NCc1ccccc1)C(=O)NCC(c1ccco1)S(=O)(=O)c1ccc(Cl)cc1 (configuration not stated) |  | 31.6 µM (active) |
| O=C(Nc1cc(C(=O)Nc2ccc(S(=O)(=O)O)cc2)cc(C(=O)Nc2ccc(S(=O)(=O)O)cc2)c1)Nc1cc(C(=O)Nc2ccc(S(=O)(=O)O)cc2)cc(C(=O)Nc2ccc(S(=O)(=O)O)cc2)c1 | -26.6 |  |

| SMILES | activity change, negative = inhibition [%] | Potency |
| --- | --- | --- |
| C=CS(=O)c1sc(Cl)c(N2CCOCC2)c1[N+](=O)[O-] (configuration not stated) |  | 28.2 µM (active) |
| O=C1NS(=O)(=O)c2ccccc21 | -10 |  |
| Cc1cccc(NC(=O)CSc2nc3c([nH]c4ccccc43)c(=O)n2-c2cc(C)cc(C)c2)c1 | 0 |  |
| Cc1cc(C)cc(-n2c(SCC(=O)NCC3CCCO3)nc3c([nH]c4ccccc43)c2=O)c1 (configuration not stated) | 0.888 |  |
| O=c1c(O)c(Br)ccc2c(Br)c(O)c(O)c(O)c12 | -10 |  |
| CC(=O)Nc1c(C)nn(-c2ccccc2)c1N1CCC(C(=O)Nc2cc(Cl)ccc2C)CC1 | -1.41 |  |
| Nc1nc2nc(Cl)[nH]c2c(=O)[nH]1 | 0.944 |  |
| CC1CCCCC1NC(=O)c1cc(=O)[nH]c2ccccc12 (configuration not stated) | 5.79 |  |
| Cc1ccc(Nc2nc(CSc3nnc(-c4ccncc4)n3-c3ccccc3C)cs2)cc1 |  | 31.6 µM (active) |
| CCCCC(O)(CCCC)C(=O)NN(C(=O)CCl)c1ccccc1 |  | 31.6 µM (active) |
| Nc1nnc(SCC(=O)Nc2ccc3nc(SCC(=O)Nc4ccccc4)sc3c2)s1 |  | 20 µM (active) |
| CC(=O)c1ccc(NC(=O)c2ccc3c(Cl)c4c(nc3c2)CCCC4)cc1 |  | 22.4 µM (active) |
| O=c1n(Cc2cccc(C(F)(F)F)c2)c2ccccc2c2nc(-c3ccccc3)nn12 | -9.3 |  |
| CSc1ccc(CCNC(=O)c2ccc3c(c2)nc2n3CCOC2)cc1 | -16.6 |  |
| Cc1ccc(-c2csc(NC3OC(=O)c4ccccc43)n2)cc1 (configuration not stated) |  | 20 µM (active) |
| Cc1ccc2oc(C(=O)Nc3ccc(S(=O)(=O)N4CCCCCC4)cc3)cc(=O)c2c1 | -6.89 |  |
| CCOC(=O)C1C(=O)C=C(c2ccc(OC)cc2)CC1c1ccco1 (configuration not stated) | -7.7 |  |
| Cc1ccc(CNC(=O)c2c(O)nc3c(C)cccn3c2=O)cc1 | 13.2 |  |
| CC(C)(C)c1ccc(OC(=O)N2CCCCC2)cc1 | 25.1 |  |
| Cc1nc(-c2ccccc2)cn2c1nc1ccccc12 | -9.62 |  |
